Laboratory results as given in PubChem BioAssay (EPA / NIEHS).
Values joined by “and” are separate entries in the source; they are usually repeats but may differ in a detail not shown here. Identical values can stand only once. Active and inactive are the calls of the source. How the source made its calls: active means hit-call score of the fitted dose curve at least 0.9, where 1 is the maximum; inactive means score below 0.9.

These molecules were tested on Interleukin 17F (IL17F), IL17F (gene 112744) (assay: BSK_BT_xIL17F: BioMAP Diversity Plus: BT Assay for Interleukin 17F (IL17F) Biomarker Activity (AID 2284243)). Conditions: primary human B cells with PBMC.
Description: BSK_BT is a cell-based, multiplexed-readout assay that uses B cell and peripheral blood mononuclear cells, a human vascular primary cell co-culture, with measurements taken at 24 hours after chemical dosing in a microplate: 96-well plate.BSK_BT_xIL17F is an assay component measured in the BSK_BT assay. It measures secreted IL-17F related to regulation of gene expression using LumineX xMAP technology.Data from the assay component BSK_BT_xIL17F was analyzed at the endpoint, BSK_BT_xIL17F, in the positive analysis fitting direction relative to DMSO as the negative control and baseline of activity. Using a type of cytokine quantitation reporter, gain or loss-of-signal activity can be used to understand protein changes. To generalize the intended target to other relatable targets, this assay endpoint is annotated to the 'cytokine' intended target family, where the subfamily is 'interleukins'.
The levels of cell surface (or secreted, indicated by the prefix "s") biomarker endpoints were measured by ELISA. Overt cytotoxicity to cells in confluent adherent cultures (all systems other than the BT system) was assessed by measuring total protein levels using sulforhodamine B (SRB) staining in parallel cultures at the time of biomarker measurements, indicated as SRB endpoints. For proliferation assays for adherent cell types, individual cell types are cultured at sub-confluence and relative cell numbers quantified by SRB staining at time points optimized for each system (48 h: 3C and CASM3C systems; 72 h: BT and HDF3CGF systems; 96 h: SAg system). SRB was performed by staining cells with 0.1% SRB after fixation with 10% TCA and reading wells at 560 nm.Viability and proliferation of PBMC (T cells) was quantified by Alamar Blue reduction for the SAg and BT systems. For PBMC viability (referred to as PBMC Cytotoxicity within the assay endpoint names), cells were plated (75,000/well in a 96-well plate) and then chemical samples added for 1 h before addition of activators, SEB and TSST-1 (20 ng/mL final concentration each). Cells were incubated for 90 h. Then, Alamar Blue (20 uL/well) (Invitrogen, Cat DAL1100) was added for 6 h, and the plates were read with a fluorescence microplate reader at 546/580 nm (excitation/emission). For PBMC proliferation, cells were plated and activated as above but incubated for only 16 h prior to addition of Alamar Blue. Plates were read after 6 h.

Row | SMILES | AC50 | outcome
1 | O=C1C(Cl)=C(Cl)C(=O)C(Cl)=C1Cl | 28.8 µM (active) | 
2 | O=c1[nH]c(Cl)c(Cl)cc1Cl |  | inactive
3 | CNC(=O)Oc1cc(C)c(SC)c(C)c1 | 20 µM (active) | 
4 | Oc1cc(Cl)ccc1Cl |  | inactive
5 | CC(C)CCCCCCCOP(=O)(Oc1ccccc1)Oc1ccccc1 | 25.5 µM (active) | 
6 | O=C(O)CCCc1ccc(N(CCCl)CCCl)cc1 | 20 µM (active) and 15.2 µM (active) | 
7 | O=c1c2ccccc2c(=O)c2c1cc(Cl)c1[nH]c3c([nH]c12)c(Cl)cc1c(=O)c2ccccc2c(=O)c13 |  | inactive
8 | O=S(=O)(c1ccccc1)c1ccccc1 |  | inactive
9 | CC(C)CCCCCCCOC(=O)c1ccccc1C(=O)OCCCCCCCC(C)C |  | inactive
10 | CCc1cc(C)cc(CC)c1-c1c(OC(=O)C(C)(C)C)n2n(c1=O)CCOCC2 |  | inactive
11 | CC1(C)[C@H](C(=O)O[C@H](C#N)c2cccc(Oc3ccccc3)c2)[C@@H]1C=C(Br)Br | 28.7 µM (active) and 20 µM (active) | 
12 | CC(C)COP(=O)(OCC(C)C)OCC(C)C |  | inactive
13 | C=CC(=O)OCC(CC)CCCC (stereo not given) |  | inactive
14 | CC(C)(C)C(=O)CCl |  | inactive
15 | c1ccc(Nc2ccc3ccccc3c2)cc1 | 30.8 µM (active) | 
16 | O=C1C=CC(=O)C=C1 | 29.2 µM (active) | 
17 | C=CCN(CC=C)C(=O)C(Cl)Cl |  | inactive
18 | Nc1ccc(-c2ccc(N)c(N)c2)cc1N | 23.6 µM (active) | 
19 | O=[N+]([O-])C=Cc1ccccc1 | 5.05 µM (active) | 
20 | O=P1(NCCCl)OCCCN1CCCl (stereo not given) |  | inactive
21 | COC(C)(C)CCC[C@H](C)C/C=C/C(C)=C/C(=O)OC(C)C | 24.4 µM (active) | 
22 | CC(C)(C)C(O)C(Oc1ccc(-c2ccccc2)cc1)n1cncn1 (stereo not given) |  | inactive
23 | CC(=O)/C=C/c1ccccc1 | 20 µM (active) | 
24 | Clc1ccc(-c2ccccc2)cc1 |  | inactive
25 | CCCOC(=O)c1ccccc1C(=O)OCCC |  | inactive
26 | CCCCCCCCCCCC#N |  | inactive
27 | Cc1ccc(OP(=O)(Oc2ccc(C)cc2)Oc2ccc(C)cc2)cc1 (tested in a mixture with another compound) | 24.6 µM (active) | 
28 | COCC(=O)N(c1c(C)cccc1C)N1CCOC1=O |  | inactive
29 | CCC(C)c1cc([N+](=O)[O-])cc([N+](=O)[O-])c1OC(=O)C=C(C)C (stereo not given) | 29.3 µM (active) | 
30 | CC(C)(c1cc(Cl)c(O)c(Cl)c1)c1cc(Cl)c(O)c(Cl)c1 |  | inactive
